# Only some compounds are listed: those with a hit (about 2.3% of all), similar ones and a draw of the others.
# ERp5 inh: blocks human ERp5 reductase activity on insulin | ERp5 insulin aggregation, absorbance 650 nm, 90 min | inhibition, % at 9.99 µM | hit rate 0.05% among 350,000;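 active = mean replicate inhibition above about 25%, with every replicate also reaching it, limit read from the data, passing the limit was not always enough; inconclusive = only one of those two criteria met; inactive = neither criterion met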
# Target sequence (Q15084 whole entry, looked up): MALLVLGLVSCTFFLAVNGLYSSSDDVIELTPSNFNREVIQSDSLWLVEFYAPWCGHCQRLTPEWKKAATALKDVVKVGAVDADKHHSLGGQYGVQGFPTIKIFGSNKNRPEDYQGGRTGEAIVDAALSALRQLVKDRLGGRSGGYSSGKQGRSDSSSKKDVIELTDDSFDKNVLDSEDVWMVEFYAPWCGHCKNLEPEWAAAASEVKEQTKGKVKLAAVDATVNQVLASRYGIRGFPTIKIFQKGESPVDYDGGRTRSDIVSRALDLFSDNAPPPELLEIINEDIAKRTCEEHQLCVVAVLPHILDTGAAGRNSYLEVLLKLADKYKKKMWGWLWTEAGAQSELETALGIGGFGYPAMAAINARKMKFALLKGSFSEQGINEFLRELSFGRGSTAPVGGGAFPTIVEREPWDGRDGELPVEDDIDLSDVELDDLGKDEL
# DENV2 CPE rescue: DENV2-induced cell death inhibition | DENV2-infected cells, cytopathic effect rescue, plate reader | CPE inhibition, % at 9.99 µM | hit rate 1.7% among 350,000 | AID 651640; in the data active = CPE inhibition above about 20%, passing the limit was not always enough; inconclusive = no clear call, values can overlap the other calls; tested in BHK-21 cells
# SIRT5 inh: sirtuin-5 (human) deacylase inhibition; Q9NXA8; Purified SirT5, succinyl-peptide AMC, trypsin-coupled fluorescence; inhibition, % at 15 µM; hit rate 1.1% among 330,000; in the data active = inhibition above about 15%; inconclusive = no clear call, values can overlap the other calls
# PDI turbidity: inhibitors of human protein disulfide isomerase; PDI insulin aggregation turbidity, A650, 90 min; hit rate 0.052% among 350,000; P07237; inhibition, % at 10 µM;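 active = mean inhibition across replicates of 30% or more, whatever share of single replicates reach that level; inconclusive = mean inhibition below 30% while every single replicate reaches 30%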
# Rtt109 Vps75: inhibitors of Candida albicans Rtt109/Vps75 histone acetyltransferase | purified Rtt109/Vps75, ThioGlo CoA-SH fluorescence, 4 h | inhibition, % at 34.9 µM | hit rate 0.16% among 330,000;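 active = inhibition of at least 50% in every replicate; inconclusive = best replicate reaches 50% inhibition but some replicates fall short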
# A number is an active result; . = inactive; ? = inconclusive; / = no result shown.
SMILES,ERp5 inh,DENV2 CPE rescue,SIRT5 inh,PDI turbidity,Rtt109 Vps75
C[C@H]1CN([C@@H](C)CO)C(=O)c2cc(C#Cc3cccnc3)cnc2O[C@H]1CN(C)C(=O)CC1CC1,.,.,.,/,/
CC(C)CNC(=O)C1(C)CCCN1C(=O)c1csnn1 (configuration not stated),.,.,.,.,/
C[C@@H]1CCCCO[C@H](CN(C)Cc2ccc3c(c2)OCO3)[C@@H](C)CN([C@H](C)CO)C(=O)c2cc(NC(=O)Cc3ccccc3)ccc2O1,/,.,/,/,/
C[C@@H]1CN([C@H](C)CO)C(=O)Cc2cc(NS(=O)(=O)c3ccc(Cl)cc3)ccc2O[C@@H]1CN(C)Cc1ccc(Oc2ccccc2)cc1,.,.,.,/,/
CC(=O)N1Cc2cc(C(=O)NCC(F)(F)F)nc(-c3cccc(-c4cncnc4)c3)c2[C@@H]1CCO,.,21,.,/,/
O=C(O)c1ccc(NC2=C/C(=N/S(=O)(=O)c3ccccc3)c3ccccc3C2=O)cc1,.,.,40.9,.,.
O=C(C[C@@H]1CC[C@H](NC(=O)Nc2ccc3c(c2)OCO3)[C@@H](CO)O1)NCc1ccc2c(c1)OCO2,.,24.3,/,/,/
C[C@H]1CN([C@@H](C)CO)C(=O)c2cc(C#CC3(O)CCCC3)cnc2O[C@H]1CN(C)C(=O)Cc1cccnc1,.,.,/,/,/
c1ccc(CCNCCCOc2cccc3ccccc23)cc1,.,35,.,.,.
Cc1ccc(Cn2c(C(C)Nc3nc(-c4ccc(Cl)c([N+](=O)[O-])c4)cs3)nc3cc(C(F)(F)F)ccc32)cc1 (configuration not stated),.,.,/,.,.
C[C@@H]1CN([C@@H](C)CO)C(=O)c2cc(NC(=O)C3CC3)ccc2O[C@@H]1CN(C)Cc1ccc(Oc2ccccc2)cc1,.,79,.,/,/
CC(=O)N[C@@H]1CC[C@H](CCNC(=O)Nc2ccc(C(F)(F)F)cc2)O[C@@H]1CO,.,.,.,/,/
CN1C(=O)c2cc(NC(=O)NC3CCCC3)ccc2OC[C@H]2O[C@H](CC(=O)NC3CCC3)CC[C@@H]21,.,61.4,.,/,/
COc1ccc(S(=O)(=O)N[C@@H]2C=C[C@H](CC(=O)O)O[C@H]2CO)cc1,.,.,.,/,/
C[C@@H]1CN([C@@H](C)CO)S(=O)(=O)c2ccc(C#CC(C)(C)O)cc2O[C@@H]1CN(C)Cc1ccc(-c2ccccc2)cc1,.,.,19,/,/
Cc1ccc(NC(=S)N2CCN(S(=O)(=O)c3ccc(C)cc3)CC2)cc1,.,27,.,.,.
NCCCCCCNC(=O)[C@H]1C[C@H]2C(=O)N[C@@H](Cc3ccccc3)C(=O)N2[C@H]1c1cccc(OCCO)c1,.,21,.,/,/
CCN1C(=O)[C@H]2[C@@H](c3ccc(OC)cc3)N[C@]3(CCCN(Cc4cccn4C)C3=O)[C@H]2C1=O,.,.,.,.,/
N#C[C@H]1[C@@H](c2ccc(C3=CCCCC3)cc2)[C@H](CO)N1C(=O)NC1CCCCC1,.,.,.,/,/
O=C1c2ccccc2NC(c2ccc(-c3ccccc3F)o2)N1O (configuration not stated),.,25,.,.,.
C[C@H]1CN([C@@H](C)CO)C(=O)c2cc(-c3ccccc3)cnc2O[C@@H]1CN(C)Cc1cccnc1,.,.,.,/,/
CCCC(=O)Nc1ccc2c(c1)OC[C@@H](C)N(Cc1cccc(F)c1)C[C@H](C)[C@@H](OC)CN(C)C2=O,.,.,.,/,/
CC(C)C(=O)Nc1ccc2c(c1)C(=O)N(C)[C@H]1CC[C@H](CC(=O)NCc3ccccc3)O[C@@H]1CO2,.,.,.,/,/
CO[C@@H]1CC[C@@H]2CCN(C)C(=O)C[C@H](c3ccccc3)CN(C)C(=O)c3cccc(C#N)c3OC[C@@H]1O2,.,.,25,/,/
C[C@H]1CN([C@@H](C)CO)C(=O)c2cccc(NC(=O)CCCCCC(=O)Nc3ccccc3N)c2O[C@H]1CN(C)C(=O)Nc1ccc(C(F)(F)F)cc1,/,.,.,/,/
CC(=O)N1CC(=O)N2[C@H](CO)[C@@H](c3ccc(C#Cc4cccnc4)cc3)[C@@H]2C1,.,26.5,.,/,/
Cc1c(NC(=O)c2ccc(NC(=O)C3CC3)cc2)cccc1C(=O)O,.,.,20,.,.
COc1cccc(C2=CC(=O)C(C(C)(C)C)N2C(C)(C)C)c1 (configuration not stated),.,41.4,/,.,.
